Pf Dd2 growth: qHTS Primary assay for Inhibitors of Plasmodium falciparum Dd2 growth in vitro; hit rate 4.3% among 120,000; P. falciparum Dd2 growth, SYBR Green, 72 h; Potency, µM (titrated, usually from 28.9 µM), inactives show top-dose activity, negative = inhibition, most hits filed as inhibitors; active = well fitted inhibition curve with a large enough effect;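 also: plate controls were DMSO vehicle for no effect and reference drug for full effect; nearly all actives have a fitted effect of over 65% in size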
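Readout: SYBR Green fluorescence, 485 nm excitation, 535 nm emission, after ~16 h lysis at 37C. Before that, Dd2-infected red cells (2.5% hematocrit) grew 72 h with compound, 29 uM top final concentration.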
* marks the source's active call; other numbers are inactive results; i = inactive; [ ] = another dose, or the depositor's remark. The full list was thinned out, with hits kept by preference. Potency is read from the fitted curve at half-maximal effect.

SMILES	Pf Dd2 growth
COC(=O)c1ccc(Cn2nnc3c(=O)[nH]c(C4CCCN(S(=O)(=O)c5ccccc5Cl)C4)nc32)cc1 (stereo not drawn)	7.9µM*
CC(C)(Oc1ccc(Cl)cc1)C(=O)Nc1cccc(-c2cn3cccnc3n2)c1	11µM*
Cn1c(CN2CCOC[C@H]2c2ncc(-c3ccc(Cl)s3)[nH]2)nc2ccccc21	11µM*
Cc1c(Cl)cc(C(=O)N(C)CCC2CCOCC2)cc1Cl	-14%
CC(C)c1nc2c(c(-c3ccc(O)cc3)n1)CN(C(=O)Nc1ccc(Cl)cc1)CC2	11µM*
Cc1noc2c(NC3CCN(C)CC3)cc(-c3ccc(F)cc3)nc12	i
CCc1cccc2c(C(CC(=O)N3CCCCC3)c3cccc(C)c3)c[nH]c12 (stereo not drawn)	i
COCCC1(NC(=O)C(C)c2ccccc2)CCN(S(C)(=O)=O)CC1 (stereo not drawn)	-4%
CCC(=O)Nc1ccccc1-c1nc2ccccc2n(C(CC)C(=O)Nc2cccc(Cl)c2)c1=O (stereo not drawn)	i
CNC(=O)[C@@H]1CN(C(=O)Cc2ccccc2Br)C[C@H]1CO	1%
COc1ccc(OC)c(NCc2cccn2-c2nnc(N3CCC(C)CC3)s2)c1	-11%
Nc1n[nH]c(C(=O)N2C[C@H](CO)C[C@H](CN3CCOCC3)C2)c1Cl	-4%
COc1ccc(-c2nc3n(n2)C(c2ccccc2)C(C(=O)Nc2cccnc2)=C(C)N3)cc1 (stereo not drawn)	-4%
CCCC1=Nc2cc(C(=O)NCCCN(CC)CC)ccc2Sc2ccccc21	-8%
O=C(c1cnccn1)N1CCCCCC1c1nnc(-c2ccccc2)o1 (stereo not drawn)	i
COc1ccccc1Cn1c(CNS(=O)(=O)c2ccc(C(C)C)cc2)nc2cccnc21	i
CCc1cccc(NC(=O)Cn2ccn3nc(-c4ccc(F)cc4)c(CO)c3c2=O)c1	19%
Cc1ccsc1C(=O)N1CCC(c2nc(C3CCOCC3)no2)CC1	3%
CCCN(CCC)C(=O)C1CCN(c2ncnc3c2nc2n3CCCCC2)CC1	-20%
Cn1nnnc1C1CCCN(C(=O)c2ccc(F)cc2)C1 (stereo not drawn)	9%
COCCN1CCCC2(CCN(C(=O)CN3C(=O)CNC3=O)C2)C1=O (stereo not drawn)	-10%
CC(C)N1CC2(C1)C(=O)N(Cc1ccccc1F)C(=O)[C@@H]1C[C@@H](O)CN12	5%[44.1 µM]
CCc1cccc(C)c1Nc1c(-c2ccc(F)cc2)nc2sccn12	-27%
O=[S+]1([O-])NCC2(CCN(Cc3ccc(OC(F)(F)F)cc3)CC2)Nc2ccccc21	-24%
COC[C@@H]1CN(C(=O)Cc2c(C)noc2C)C[C@H]1c1ccncc1	30%
SMILES	Pf Dd2 growth
COc1ccc(CNC(=O)C(=O)Nc2cc(Cl)ccc2OC)cc1	i
Cc1ccncc1C(=O)N1CCC(N2C(=O)C(OCC3CC3)C23CCOCC3)CC1 (stereo not drawn)	-20%
c1cc(CN2CC[C@H]3CNC[C@H]32)cc(OCCCCN2CCCCC2)c1	-12%
COc1ccccc1OCc1cc(C(=O)NCc2cnc(C)cn2)n[nH]1	-10%
CN(CCc1ccccn1)C(=O)CCC[C@@H]1[C@H]2CCCN3CCC[C@@H](CN1C(=O)c1cccnc1)[C@@H]23	-11%
Cc1cc(C)c(CN2CCCC23Cc2ccccc2CNC3=O)c(C)c1 (stereo not drawn)	-5%
CCCOCc1cc(CN2CCN(c3cccc(Cl)c3)CC2)c(O)c2ncccc12	3.2µM*
CC(=O)N1CCN(c2ccnc(-c3nnc(C)n3-c3ccccc3)c2)CC1	-18%[44.1 µM]
O=C(Cn1cc2c(n1)CCCC2)Nc1cc(C(F)(F)F)ccc1Cl	7.1µM*
COc1ccc(C2Cn3nnc(-c4noc(-c5cccc(N(C)C)c5)n4)c3CO2)cc1 (stereo not drawn)	i
CCNC(=O)C1C(c2ccc(NC(=O)c3cccc(Cl)c3)cc2)OC(=O)N1Cc1ccc(C)cc1 (stereo not drawn)	i
CCN(CC)S(=O)(=O)c1ccc(C(=O)NCCSc2c(-c3ccc(F)cc3)[nH]c3ccccc23)cc1	6.3µM*
CCCNC(=O)C(NC(=O)c1cccc(OC)c1)C1CCN(C(=O)c2cccc(OC)c2)CC1 (stereo not drawn)	-4%
COC[C@H]1CCCN1Cc1nc(C2(O)CCN(Cc3ccc(OC)cc3)CC2)cs1	i
Cn1cc(CN2C[C@H](C(=O)Nc3nccs3)C[C@@H]2c2cccc(C(F)(F)F)c2)cn1	-26%[44.1 µM]
NC(=O)[C@@H](Cc1ccccc1)NC(=O)C1=C[C@@H](NC(=O)CS(=O)(=O)c2ccccc2)[C@@H](O)[C@H](O)C1	-22%
CN(C)S(=O)(=O)c1ccc2c(c1)N(CC(=O)N1CCC(C(N)=O)CC1)CCS2	28%
CCCCOc1ccc(C(=O)Nc2sc3c(c2C(=O)OCC)CCCCC3)cc1	-17%
Cc1cccc(-n2c(-c3ccco3)nc3c(cnn3-c3ccccc3C)c2=O)c1	i
CCOc1ccccc1NC(=O)c1sc2nc(C)cc(C)c2c1N	-11%
CN(C1CCCCC1)S(=O)(=O)c1ccc2c(c1)c(=O)c(C(=O)NCc1ccc(F)cc1)cn2C	30%
O=C(CC1CCOCC1)NCc1cccc(F)c1	-24%
COc1cc(C2CC(=O)Nc3cc4c(cc32)OCCO4)cc(Br)c1OC (stereo not drawn)	1µM*
Cn1c(Cn2ccnc2)nnc1C1CC(NC(=O)c2ccsc2)C1 (stereo not drawn)	-9%
Cc1ccccc1C(=O)N1CCC2(CC1)CCN(CCc1ccccc1)c1ccccc1O2	i
CCN(CC)CCNC(=O)C1CCN(c2nn3cc(-c4ccc(F)cc4)nc3s2)CC1	-9%
CCOc1ccc(C(=O)N2CC(C(=O)NC3CCCCC3)C3(CCOCC3)C2)cc1 (stereo not drawn)	-22%
CCCCN1CCN(c2nc(-c3ccccc3)nc3c2CCNC3)CC1=O	11µM*
Cc1ccc(C)c(N2CCN(C(=O)C(CC(C)C)NS(=O)(=O)c3ccc4nc(C)sc4c3)CC2)c1 (stereo not drawn)	7.9µM*
CCc1ccc(-c2nc3c(c(SCc4ccccc4F)n2)Cc2c(CO)cnc(C)c2O3)cc1	-10%
